Results published in paper PMC13083723 (Patterns, 2026).
Among all 5,400 compounds or so, about 190 (3.5%) showed an effect of 50% or more. The sample holds strong results, similar compounds and a random draw of the others, so the mix is not that of the screen.

system: Vero-E6; experiment: primary screen, phospholipidosis by LipidTOX staining; higher = more effect of the substance; settings: 10 µM
In short: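 Single-concentration screen at 10 μM, with DMSO 0.1 v/v % and amiodarone 10 μM as controls. Read-out is LipidTOX Red phospholipid staining, which tolerates aldehyde fixation, in Vero-E6 cells.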

| SMILES | result_ITMP [%] |
| --- | --- |
| NC[C@@H]1O[C@H](O[C@H]2[C@@H](O)[C@H](O[C@@H]3[C@@H](O)[C@H](N)C[C@H](N)[C@H]3O[C@H]3O[C@H](CO)[C@@H](O)[C@H](O)[C@H]3N)O[C@@H]2CO)[C@H](N)[C@@H](O)[C@@H]1O | -1.27 |
| CCCC[N+]1(C)[C@@H]2C[C@@H](OC(=O)[C@H](CO)c3ccccc3)C[C@H]1[C@@H]1O[C@@H]12 (stereo partly shown) | -5.86 |
| Clc1ccccc1CN1CCc2sccc2C1 | 5.84 |
| CC(=O)O[C@H]1CC[C@@]2(C)C(=CC[C@@H]3[C@@H]2CC[C@]2(C)C(c4cccnc4)=CC[C@@H]32)C1 | 2.09 |
| O=C(CCCN1CCC(O)(c2ccc(Br)cc2)CC1)c1ccc(F)cc1 | 14.8 |
| CCCCOc1ccc(C(=O)Nc2ccc(F)cc2F)cc1 | -8.12 |
| Fc1ccc(C(OCCN2CCN(CCCc3ccccc3)CC2)c2ccc(F)cc2)cc1 | 24.8 |
| CN[C@@H]1Cc2cccc3nc(O)n(c23)C1 | 5.61 |
| O=C(NCCN1CCOCC1)c1ccc(Cl)cc1 | -6.19 |
| CC1(C)C[C@@H]1C(=O)N/C(=C\CCCCSC[C@H](N)C(=O)[O-])C(=O)O | -1.62 |
| CNC(=O)c1nn(C)c2c1C(C)(C)Cc1cnc(Nc3ccc(N4CCN(C)CC4)cc3)nc1-2 | 54.6 |
| C/C=C(\C(=C\C)c1ccc(O)cc1)c1ccc(O)cc1 | 0.7 |
| CNCCC(Oc1ccccc1OC)c1ccccc1 (stereo not shown) | 13 |
| O=C([O-])CCCc1ccccc1 | 0.94 |
| CCC[C@@H]1C[C@@H](C(=O)N[C@@H]([C@H]2O[C@H](SC)[C@H](OP(=O)(O)O)[C@@H](O)[C@H]2O)[C@H](C)Cl)N(C)C1 | -1.73 |
| CC[N+](CC)(CCNC(=O)C(=O)NCC[N+](CC)(CC)Cc1ccccc1Cl)Cc1ccccc1Cl | -0.68 |
| CN1CCCC(CC2c3ccccc3Sc3ccccc32)C1 (stereo not shown) | 74.2 |
| CCn1c2ccccc2c2cc(Nc3ccnc(NCCCN4CCOCC4)n3)ccc21 | 57.6 |
| C=CCn1c(=O)c2cnc(Nc3ccc(N4CCN(C)CC4)cc3)nc2n1-c1cccc(C(C)(C)O)n1 | 32.4 |
| O=C(NN1C(=O)[C@@H]2[C@@H]3C=C[C@@H]([C@H]4C[C@@H]34)[C@@H]2C1=O)c1ccc(C(F)(F)F)cc1 | -0.89 |
| CCCCOc1ccc(C(=O)CCN2CCCCC2)cc1 | 4.72 |
| CC(C)NCC(O)COc1ccc(CC(N)=O)cc1 (stereo not shown) [R4A_0002533_001 / SPE_K44993696] | -2.42 |
